Compound activity: PubChem, National Center for Advancing Translational Sciences (NCATS)
NS1 inh: inhibitors of influenza NS1 protein function; 270,000 compounds, 0.4% hits; Potency, µM (doses to about 46.1 µM), for inactives: top-dose activity, positive = more growth; calls by dose curve; note: actives are rising curves; nearly all actives have a fitted effect of over 50% in size
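A cell-based growth assay was used: compounds that relieve NS1-induced slow growth of budding yeast raise OD600. Assay medium was yeast nitrogen base with ammonium sulphate and -URA supplement, pH 6.0, with 2% galactose.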
Pf growth 96h: P. falciparum growth inhibition at 96 hours. AID 504834. 320,000 compounds, 6.9% hits. P. falciparum luciferase reporter growth, 96 h. Potency, µM (titrated, usually from 28.7 µM), inactives show at the highest dose activity change, negative = inhibition, hits mostly inhibitors; note: % is set by controls: 0 for no effect and ±100 for the full control effect
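96 h incubation, 37 C, 5% CO2, of luciferase-reporter P. falciparum-infected RBCs (2% hematocrit, 0.05% parasitemia final) with test compounds; endpoint luminescence.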
AMA1-RON2 inh: inhibitors of Plasmodium falciparum AMA1-RON2 interaction | AlphaScreen AMA1-biotinylated RON2 peptide binding | Potency, µM (titrated, usually from 58.2 µM), without a hit: at the highest dose activity change, negative = inhibition, most hits filed as inhibitors | 360,000 compounds, 0.2% hits | AID 720542;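 note: 0% = vehicle wells and -100% = peptide control; nearly all actives have a fitted effect of over 45% in size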
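AMA1 (3D7) with his tag at 25 nM final met compounds first, then biotinylated RON2 peptide at 25 nM; detection used donor plus acceptor beads, 10 µg/mL apiece, read by AlphaScreen after 30 min at room temperature.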
Pf growth 48h: inhibits P. falciparum growth in the first generation, 48 h. P. falciparum luciferase growth in erythrocytes, 48 h. 310,000 compounds, 5.9% hits. Potency, µM (doses to about 28.7 µM), inactives show at the top dose activity change, negative = inhibition, actives largely listed as inhibitors; note: % is set by controls: 0 for no effect and ±100 for the full control effect
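Read-out is firefly luciferase luminescence from an integrated reporter in P. falciparum, so falling signal marks reduced parasite growth. Infected erythrocytes were at 2% hematocrit and 0.1% parasitemia (final) in Albumax-supplemented RPMI 1640.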
Sm TGR block: S. mansoni TGR enzyme inhibition; Q962Y6; purified TGR, DTNB reduction, TNB absorbance 405 nm; Potency, µM (series often up to 114 µM), for the others: top-dose activity change, negative = inhibition, usual class: inhibitors; 360,000 compounds, 3% hits; AID 485364; note: % is set by controls: 0 for no effect and ±100 for the full control effect; nearly all actives have a fitted effect of over 60% in size
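TGR 20 nM + NADPH 100 uM (dispensed conc.), cpd preinc 15 min RT; start with NADPH (500 uM addition) then DTNB (15 mM addition). Kinetic TNB absorbance, 405 nm filter. Four-parameter Hill fit across titration.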
Starred values were filed as active, the others as inactive; u = inconclusive; x = not tested or not shown; [ ] = remark or other dose. An excerpt weighted towards active compounds, which were near 11% of everything screened. Unless noted, calls come from the whole dose curve; as a rule, active = well fitted curve in the direction sought with a large enough effect; inconclusive = small, poorly fitted or top-dose-only effect, or another doubt; inactive = no such curve, though single readings can be large; an effect the other way counts as inactive or inconclusive. Potency is the fitted concentration of half-maximal effect.

SMILES	NS1 inh	Pf growth 96h	AMA1-RON2 inh	Pf growth 48h	Sm TGR block
O=C(NCc1ccco1)C1CCN(S(=O)(=O)c2cccc([N+](=O)[O-])c2)CC1	4%	-10%	-8%	9.3µM*	-23%
COc1ccc(NC(=O)c2c(NCc3cccs3)sc3c2CCCCC3)cc1	x	x	x	x	18µM*
CSc1ccccc1NC(=O)COC(=O)Cc1ccsc1	x	x	-11%	x	x
Cc1cc2nc[nH]c(=O)n2n1	x	x	1%	x	x
Nn1c(C2CCCCC2)nc2ccccc2c1=O	-2%	-38%	7%	-18%	7%
Cc1ccc(/C=C\c2nccc3c2[nH]c2ccccc23)cc1	-44%	u	17%	2.6µM*	x
O=C(NCc1cccnc1)c1ccc2c(c1)OCO2	3%	9.3µM*	6%	7%	-32%
Cc1ccc(C(=O)OCc2c(C)noc2C)cc1NC(=O)c1ccco1	-5%	10µM*	-8%	-77%	-7%
Cc1ccc(C(NC(=O)Nc2ccccn2)C(Cl)(Cl)Cl)cc1F (centres undefined)	-8%	13µM*	1%	u	-3%
O=C(Cc1ccc(Br)cc1)NCCCn1ccnc1	9%	u	1%	2%	44%
CN(Cc1cccnc1)Cc1c(C(=O)N2CCc3ccccc3C2)nc2ccc(Cl)cn12	1%	-17%	-2%	u	32µM*
COCCn1c(=O)[nH]c2cc(C(=O)N3CCN(c4ccc(F)cc4)CC3)ccc2c1=O	x	x	x	x	-8%
COc1ccc(OC)c(C(=O)N2CCC(C(=O)c3ccc(F)cc3)CC2)c1	-2%	9.3µM*	5%	-16%	-13%
COc1ccccc1NC(=O)NCc1ccc(C)n1C	-3%	-5%	-2%	u	40µM*
COC(=O)c1c(NC(=O)c2cccc(N3C(=O)CCC3=O)c2)sc2c1CCN(C(C)=O)C2	1%	9.3µM*	-14%	-16%	5%
COC(=O)c1cc2occc2n1Cc1c(F)cccc1Cl	-26%	2.6µM*	x	1%	-3%
Cc1ccc(N2C(=O)CS(=O)(=O)C23C(=O)N(C)c2ccccc23)cc1F (centres undefined)	x	x	x	x	10%
COc1ccc(CN2CCN(Cc3cccc(OC)c3)C(CCO)C2)cc1 (centres undefined)	1%	20%	8%	-1%	-7%
C=CCOc1ccc(CN(C)C(=O)c2ccc(CNS(=O)(=O)c3ccc(C)c(C)c3)cc2)cc1	x	u	-2%	u	22%
Cc1cccc(OCC(=O)N/N=C/c2sc(=O)n(Cc3cccc(C(=O)O)c3)c2Cl)c1	13%	u	-17%	-28%	25µM*
O=C(Nc1ccncc1)c1ccc(Cl)c(Cl)c1	-63%	2.9µM*	2%	u	-1%
Cc1ccc(C(=O)Nc2cccc(C(=O)O)c2)cc1S(=O)(=O)N1CCOCC1	9%	x	5%	244%	7%
COCc1cccc(C2=CC(=O)C[C@H](c3ccc(F)cc3)C2)c1	x	u	8%	2.3µM*	-2%
O=C(Nc1ccc(C(=O)N2CCCC2)cc1)C1CC1	x	x	7%	x	x
CCOc1ccccc1OCCn1nnc2ccccc21	1%	10µM*	-7%	0%	-3%
SMILES	NS1 inh	Pf growth 96h	AMA1-RON2 inh	Pf growth 48h	Sm TGR block
CCC(C)NC(=O)CCSc1nc(-c2ccc(OC)cc2)cc(C(F)(F)F)n1 (centres undefined)	x	x	x	x	8%
COc1ccc(OC)c(-c2c3cc(O)c(=O)cc-3oc3cc(O)c(O)cc23)c1	u	32%	2µM*	10µM*	u
Oc1cccc(Nc2ccccc2)c1	x	-7%	0%	39%	0%
C1=C[C@@H]2CCN(Cc3ccccc3)Cc3cccc(c32)C1	x	7.4µM*	0%	8.3µM*	u
CCN(CC)CCCNC(=O)c1c(O)c2ccccc2n(Cc2ccccc2)c1=O	-13%	44%	-29%	9.3µM*	4%
CCOC(=O)c1sc(Nc2nc(OC)cc(OC)n2)nc1C	5%	-17%	-10%	u	11%
Cc1nn2cc(-c3ccccc3)nc2[nH]c1=O	-2%	0.66µM*	13%	u	8%
CCOc1ccc(NS(=O)(=O)c2cc(C(=O)N3CCC3)ccc2Cl)cc1	x	1%	0%	-3%	-8%
Cn1c(=O)c(=O)n(C)c2cc(N3CCCC3)c(NS(=O)(=O)c3ccc(Cl)cc3)cc21	10%	29%	-9%	-3%	50µM*
CC(NC(=O)/C=C/c1ccco1)c1nc2ccccc2n1Cc1c(Cl)cccc1Cl (centres undefined)	7%	u	9%[2.32 µM]	u	25µM*
CCOc1ccc(/C=N/Nc2nc(N3CCCC3)nc(N3CCCC3)n2)cc1OC	3%	u	8%	10µM*	-2%
Cc1ccc(S(=O)(=O)N(C)C)cc1NC(=S)NC1CCCC(C)C1C (centres undefined)	28%	u	55%	-25%	-20%
CN1CCN(c2cc(N3CCN(C(=O)c4ccco4)CC3)c3c4c(onc24)-c2ccccc2C3=O)CC1	0%	45%	18µM*	u	10µM*
COc1cc(SSc2cc(OC)cc([N+](=O)[O-])c2N)c(N)c([N+](=O)[O-])c1	14%	9.3µM*	u	u	-1%
CCN(C(=O)c1cc(S(=O)(=O)N2CCOCC2)cn1C)c1ccc(OC)cc1	x	x	x	x	0%
O=C(Nc1ccccc1Br)C1CCCN(S(=O)(=O)c2cccc3nsnc23)C1 (centres undefined)	x	x	x	x	-1%
Cc1ccccc1-n1c(SCC(=O)c2c(N)n(C3CC3)c(=O)[nH]c2=O)nnc1N1CCOCC1	x	13µM*	-5%	u	-6%
Cc1ccc(-n2ncc3c2CCCC3NC(=O)CCn2ccnc2C)cc1C (centres undefined)	x	x	-4%	x	x
O=C(Nc1ccc(Cc2ccncc2)cc1)C1CCC(N2C(=O)C3C4C=CC(C4)C3C2=O)CC1 (centres undefined)	-11%	12µM*	15%	x	0%
COc1ccc(-n2nc3c(N4CCC(C(=O)NCc5cccc(F)c5)CC4)nnc(C)c3c2C)cc1	x	x	x	x	-14%
